Assay results published in PubChem BioAssay (NCATS).
Where “and” joins values, the source holds several entries; their conditions need not be identical. Identical values can stand only once. Records with an inconclusive call do not appear. A structure can be active in one record and inactive in another. Calls of active or inactive are those of the source. Unless noted, calls follow the shape of the dose curve; as a rule, active = well fitted inhibition curve with a large enough effect; inconclusive = small, poorly fitted or top-dose-only effect; inactive = no such curve, though single readings can be large or run the other way.

Tests used:
[1] = qHTS profiling of the MIPE4 collection as inhibitors of Plasmodium falciparum (HB3) proliferation (AID 743347; call rule not given here;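 also: plate controls were DMSO vehicle wells for no effect and artemisinin wells for full effect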); details: P. falciparum HB3 in erythrocytes, SYBR Green DNA, 72 h; at 28.5 µM (top of the series) unless noted
Outline: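 Parasite DNA was quantified by SYBR Green I fluorescence (ex 485, em 535 nm) after overnight lysis in saponin/Triton buffer at room temperature. Cultures at 0.3% parasitemia and 2.5% hematocrit were first exposed to compound for 72 h at 37 C; signals were normalised to artemisinin (0.29 uM) and vehicle wells.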

[2] = Cell Proliferation Assay Versus the ED40515 IL2 Dependent ATL cell lines (AID 1053195; calls by dose curve); details: ED40515 IL2-dependent ATL cells
Outline: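 CellTiter-Glo luminescence (15 min, RT) measured viability after 48 hours at 37C; cells were ED40515 +IL2, 1000/well, in phenol red-free RPMI with 5% FBS. Controls: DMSO and 9.2 uM bortezomib.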

[3] = High-throughput drug toxicity screening in the BPDCN cell line Gen2.2 (AID 1224824; call rule not given here;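 also: cells exposed to compounds for 48 h before reading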); details: Gen2.2 BPDCN cells; at 45.8 µM (top of the series) unless noted
Outline: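 Seed 500 exponentially growing Gen2.2 cells/well; add compounds by pin tool; incubate 48 h, 37 °C, 5% CO2; add CellTiter-Glo, 15 min RT; read luminescence. % activity vs DMSO (100%) and bortezomib (0%).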

[4] = High-throughput drug toxicity screening in the BPDCN cell line Cal-1 (AID 1224825; call rule not given here); details: Cal-1 BPDCN cell viability, qHTS; at 45.8 µM (top of the series) unless noted
Outline: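 Percent activity derived from CellTiter-Glo luminescence, scaling DMSO to 100% and 9.2 uM final bortezomib to 0%. BPDCN Cal-1 cells (500/well, RPMI plus 10% FBS) incubated with compounds 48 hours at 37C before reading.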

[5] = qHTS assay for measurement of the activity of small molecule inhibitors on Zika virus induced Caspase-3 activity in human astrocytoma cells (AID 1224859); also: potency is read from the fitted curve at half-maximal effect
Outline: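 Compound added 1 h pre-infection; ZIKV 2 FFU/cell on SNB-19 cells, 6 h, 37 C/5% CO2. Caspase-Glo 3/7 luminescence; values as % inhibition of ZIKV-induced caspase activity.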

[6] = qHTS Screen of the MIPE 4.0 Collection Against Ewings Sarcoma (RDES) (AID 1259252); also: nearly all actives have a fitted effect of over 35% in size; also: potency is read from the fitted curve at half-maximal effect
Outline: (§1)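 Cells plated in serum-containing RPMI (5% FBS) and treated with compound dilutions for 48 h. Readout luminescent viability; normalization relied on vehicle (no inhibition) and media-only columns (full inhibition).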

[7] = qHTS Screen of the MIPE 4.0 Collection Against Ewings Sarcoma (TC71) (AID 1259253); also: nearly all actives have a fitted effect of over 40% in size; also: potency is read from the fitted curve at half-maximal effect
Outline: as §1

[8] = qHTS Screen of the MIPE 4.0 Collection Against Ewings Sarcoma (EW8) (AID 1259255); also: nearly all actives have a fitted effect of over 35% in size; also: potency is read from the fitted curve at half-maximal effect;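 as to viability: 100% = DMSO-treated cells and 0% = medium-only wells without cells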
Outline: as §1

[9] = qHTS assay for measurement of the activity of small molecule inhibitors on Zika virus induced Caspase-3 activity in human iPSC derived neural progenitor cells (hNPCs) (AID 1224857); also: nearly all actives have a fitted effect of over 65% in size; also: potency is read from the fitted curve at half-maximal effect
Outline: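 Values are percent inhibition of virus-induced caspase-3/7 signal, scaled between uninfected cells and ZIKV-infected cells. Infection used 2 FFU/cell for 6 h after 1 h compound exposure.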

| Structure (SMILES) | growth, % of control [1] | Potency [2] | cell viability, % of control (lower = more cytotoxic) [3] | viability (% of control) [4] | Potency [5] | Potency [6] | Potency [7] | Potency [8] | Potency [9] |
| --- | --- | --- | --- | --- | --- | --- | --- | --- | --- |
| Fc1ccc(Cl)cc1-c1nc(Nc2ccncc2)c2nccnc2n1 | 8.98% | 13.2 µM (active) | 443% | 85.1% | inactive | inactive |  |  |  |
| COc1ccc(CC2=NN3C([C@@H](CCc4ccccc4)[C@@H](C)O)=NC(C)C3C(=O)N2)cc1OC (stereo partly drawn) | 82% | 10.5 µM (active) | 276% | 115% | 10.5 µM (active) | inactive | inactive | inactive |  |
| Cc1n[nH]c(C)c1Cc1sc2c(c1C(=O)N1C[C@H](O)CO1)c(=O)n(C)c(=O)n2CC(C)C | 145% | 0.0019 µM (active) | 109% | 96.6% | inactive | inactive | 0.166 µM (active) | inactive |  |
| CC(C)OC(=O)C1=CN(C(=O)c2ccc(F)c(F)c2)CC(C)(C)c2c1[nH]c1ccccc21 | 46.5% |  | 115% | 108% | inactive | inactive | inactive | inactive | inactive |
| CC[C@H](Nc1ncnc2nc[nH]c12)c1nc2cccc(F)c2c(=O)n1-c1ccccc1 |  | 5.9 µM (active) | 4.94% | 18.8% | inactive | 2.35 µM (active) | 2.96 µM (active) | 2.64 µM (active) |  |
| Cc1cccc(-c2[nH]c(C(C)(C)C)nc2-c2ccc3nccnc3c2)n1 | 6.8% |  | 391% | 15.5% | inactive | 16.6 µM (active) | 26.4 µM (active) | 23.5 µM (active) | inactive |
| OCCn1cc(-c2cnc3nnn(Cc4ccc5ncccc5c4)c3n2)cn1 | 47.5% | 18.7 µM (active) | 140% | 89.8% | inactive | inactive | inactive | inactive |  |
| CCCc1nn(C)c2c(=O)[nH]c(-c3cc(S(=O)(=O)N4CCN(C)CC4)ccc3OCC)nc12 | 24.6% | 37.2 µM (active) | 91.7% | 81.8% | inactive |  | 13.2 µM (active) |  |  |
| O=C1CCc2cc(OCCCCc3nnnn3C3CCCCC3)ccc2N1 | 104% |  | 137% | 84.4% | inactive | inactive | inactive | inactive | inactive |
| CC(C)(N)C(=O)N[C@H](COCc1ccccc1)C(=O)N1CCC2(CC1)CN(S(C)(=O)=O)c1ccccc12 | 26.2% | 11.8 µM (active) | 14.7% | 71% | inactive |  | 29.6 µM (active) | 20.9 µM (active) |  |
| O=c1ncn2nc(Sc3ccc(F)cc3F)ccc2c1-c1c(Cl)cccc1Cl | 13.6% | 16.6 µM (active) | 98.9% | 45.3% | inactive |  |  |  | inactive |
| CS(=O)(=O)c1ccc(C(=O)Nc2ccc(Cl)c(-c3ccccn3)c2)c(Cl)c1 | 92.4% |  | 312% | 65.3% | inactive | inactive | inactive | inactive | inactive |
| CN([C@@H](Cc1ccc(OS(=O)(=O)c2cccc3cnccc23)cc1)C(=O)N1CCN(c2ccccc2)CC1)S(=O)(=O)c1cccc2cnccc12 | 4.99% | 6.62 µM (active) |  |  |  |  |  |  |  |
| O=C(O)[C@@H](c1ccc(OCc2ccc3ccccc3n2)cc1)C1CCCC1 | 84.3% | 26.4 µM (active) | 125% | 73.2% | 13.2 µM (active) | inactive | inactive | inactive |  |
| COc1cc(F)c(F)c(Nc2ccc(I)cc2F)c1NS(=O)(=O)C1(C[C@H](O)CO)CC1 | 17.2% | 37.2 µM (active) | 27.8% | 82.2% | inactive | 20.9 µM (active) | 16.6 µM (active) |  |  |
| C[C@H](NC(=O)Cc1cc(F)cc(F)c1)C(=O)N[C@@H]1C(=O)N(C)c2ccccc2-c2ccccc21 | 3.07% |  | 176% | 43.1% | inactive | 8.33 µM (active) | 10.5 µM (active) | 11.8 µM (active) | inactive |
| CNC[C@H](O)c1cccc(O)c1 | 92.6% |  | 196% | 133% | inactive | inactive | inactive | inactive | inactive |
| Cc1[nH]c(=O)c(C#N)cc1-c1ccc2nccn2c1 | 68.7% |  | 220% | 95.5% | inactive and 4.69 µM (active) | inactive | inactive | inactive | inactive and 7.43 µM (active) |
| Cc1cc(C=c2sc3nc4ccccc4n3c2=O)c(C)n1-c1ccccc1 | 424% | 6.62 µM (active) | 74.1% | 103% | inactive | inactive |  | inactive |  |

| Structure (SMILES) | growth, % of control [1] | Potency [2] | cell viability, % of control (lower = more cytotoxic) [3] | viability (% of control) [4] | Potency [5] | Potency [6] | Potency [7] | Potency [8] | Potency [9] |
| --- | --- | --- | --- | --- | --- | --- | --- | --- | --- |
| CC(C)NCC(O)COc1ccc(COCCOC(C)C)cc1 (stereo not drawn) | 102% |  | 123% | 113% | inactive | inactive | inactive | inactive | inactive |
| Cc1cc2c(F)c(Oc3ncnn4cc(OC[C@@H](C)O)c(C)c34)ccc2[nH]1 | 76.7% |  | 249% | 71.2% | inactive | 2.35 µM (active) | 13.2 µM (active) | 20.9 µM (active) | inactive |
| CCN(CC)CCCC(C)Nc1ccnc2cc(Cl)ccc12 (stereo not drawn) | 41.8% |  | 103% | 21.4% | inactive | inactive | inactive | inactive | inactive |
| NC(N)=NC(=O)c1nc(Cl)c(N)nc1N |  |  | 12.8% | 23.5% | inactive | inactive | inactive | inactive | inactive |
| Cc1oncc1C(=O)Nc1ccc(C(F)(F)F)cc1 | 10.6% |  | 32.8% | 63.8% | inactive and 2.64 µM (active) | 8.33 µM (active) | 18.7 µM (active) | 20.9 µM (active) | inactive and 2.64 µM (active) |
| Nc1nc2ccc(OC(F)(F)F)cc2s1 | 7.48% | 23.5 µM (active) | 93.2% | 103% | inactive |  |  |  |  |
| Cc1cnc(Nc2ccc(OCCN3CCCC3)cc2)nc1Nc1cccc(S(=O)(=O)NC(C)(C)C)c1 | 2.63% |  | 112% | 72.4% | inactive | inactive | inactive | inactive | inactive |
| CCCCNc1cc(C(=O)O)cc(S(N)(=O)=O)c1Oc1ccccc1 | 84% |  | 596% | 113% | inactive | inactive | inactive | inactive | inactive |
| O=C(O)COCCN1CCN(C(c2ccccc2)c2ccc(Cl)cc2)CC1 (stereo not drawn) | 91% |  | 178% | 124% | inactive | inactive | inactive | inactive | inactive |
| CCOC(=O)C1=C[C@]2(CC)CCCN3CCc4c(n1c1ccccc41)[C@@H]32 | 10% and 13.6% |  | 13.3% | 2.19% | inactive |  | 20.9 µM (active) | 18.7 µM (active) | inactive |
| COc1ccc(COc2cc3oc(=O)c4cc(C(C)O)ccc4c3cc2OC)cc1 (stereo not drawn) | 46.1% |  | 14.7% | 33.4% | inactive |  | 23.5 µM (active) | 20.9 µM (active) | inactive |
| NNCCc1ccccc1 | 96.6% |  | 133% | 10.4% | inactive |  | 20.9 µM (active) | 9.35 µM (active) | inactive and 26.4 µM (active) |
| NS(=O)(=O)c1cc2c(cc1Cl)NC=NS2(=O)=O | 105% |  | 71.6% | 26.7% | inactive |  | inactive | inactive | inactive |
| CCOc1ccn(-c2ccc(F)cc2)c(=O)c1C(=O)Nc1ccc(Oc2ccnc(N)c2Cl)c(F)c1 | 73% |  | 145% | 23.7% | inactive | 23.5 µM (active) |  |  | inactive |
| COc1ccccc1-c1cccc(-c2c(O)c3cc(C#N)c(Cl)cc3[nH]c2=O)c1 | 14.1% [at 57.5 µM] |  | 52.6% [at 92.2 µM] | 99.8% [at 92.2 µM] | inactive | inactive |  | 30.3 µM (active) | inactive |
| c1ccc([C@H]2CN3CCSC3=N2)cc1 | 95.1% |  | 200% | 116% | inactive | inactive | inactive | inactive | inactive |
| O=C1CCC(N2C(=O)c3ccccc3C2=O)C(=O)N1 (stereo not drawn) | 114% |  | 167% | 95.9% | inactive | inactive | inactive | inactive | inactive |
| NC(=O)c1ccc(-c2nc(-c3ccc4c(c3)OCO4)c(-c3ccccn3)[nH]2)cc1 | 18.7% |  | 624% | 113% | inactive |  | 14.8 µM (active) | 16.6 µM (active) | inactive |
